# The OligoGym collection
# Biological target: RYK
# Experiment: pooled miR-30 sensor sort-seq; sequence = guide strand
# Details: shRNA
# Also: reference of the scale not given here.
row,Sequence,sensor-assay potency score (higher = more potent)
1,TAACTGTTTTGACAAATGCTTG,-1.47
2,TTGTATTATCTCCTTTTCCAGA,-1.16
3,TATTGCTATATCCTTCACCTTG,-0.912
4,TTTTCATCTATTAAAATCCCAT,-0.695
5,TATTCGGTAACCATCTTTCAGG,-0.693
6,TTTTTGTAGCACATTTTCCTTC,-0.15
7,TTTAGAGTTATCCTCTCTCTGG,-0.8
8,TTGAAGACAAACCATTTCCCAG,-0.946
9,TTTCATACTATGAAGGTGCAAA,-0.131
10,TTACTGCACAACAAACCCCTAC,-0.546
11,TTGTCTGTGATCTTAACTTGAA,-0.554
12,TTGTAGCACATTTTCCTTCGTT,0.000719
